# Laboratory results reported in PubChem BioAssay (NCI).
# Compounds without any hit were thinned out: in the full panel of roughly 83,000, 20% have a hit.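 Values shown are percent growth following 48 h exposure of cells in 96-well plates to a single concentration of compound; below 10 was considered active.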 A number with no mark means an inactive call. The source made the active and inactive calls.
# Columns and labels:
# Experiment in all cases: NCI-60 one-dose screen, 48 h (100 = growth as untreated, 0 = no growth, -100 = all killed)
# Conditions in all cases: 10 µM unless noted
# NCI-H23 lung = tested on: NCI-H23 lung
# NCI-H226 lung = tested on: NCI-H226 lung
# NCI-H322M lung = tested on: NCI-H322M lung
# HOP-62 NSCLC = tested on: HOP-62 NSCLC
# NCI-H460 lung = tested on: NCI-H460 lung
# NCI-H522 lung = tested on: NCI-H522 lung
# A549/ATCC NSCLC = tested on: A549/ATCC NSCLC
# 786-0 renal = tested on: 786-0 renal
# COLO 205 colon = tested on: COLO 205 colon
# DU-145 prostate = tested on: DU-145 prostate
# K-562 leukemia = tested on: K-562 leukemia
# MALME-3M melanoma = tested on: MALME-3M melanoma
# MDA-MB-231 breast = tested on: MDA-MB-231 breast
# RXF 393 renal = tested on: RXF 393 renal
# SF-268 CNS = tested on: SF-268 CNS
# SF-295 CNS = tested on: SF-295 CNS
# SF-539 CNS = tested on: SF-539 CNS
# UACC-257 melanoma = tested on: UACC-257 melanoma
# M14 melanoma = tested on: M14 melanoma
# HCT-15 colon = tested on: HCT-15 colon
SMILES,growth (NCI-H23 lung),growth (NCI-H226 lung),growth (NCI-H322M lung),growth (HOP-62 NSCLC),growth (NCI-H460 lung),growth (NCI-H522 lung),growth (A549/ATCC NSCLC),growth (786-0 renal),growth (COLO 205 colon),growth (DU-145 prostate),growth (K-562 leukemia),growth (MALME-3M melanoma),growth (MDA-MB-231 breast),growth (RXF 393 renal),growth (SF-268 CNS),growth (SF-295 CNS),growth (SF-539 CNS),growth (UACC-257 melanoma),growth (M14 melanoma),growth (HCT-15 colon) [%]
O=C(Nc1ccc(C2=NCCCN2)cc1)Nc1ccc(C2=NCCCN2)cc1,67.4%,75%,94.5%,101%,88.8%,80.1%,99.9%,84.3%,128%,103%,76.1%,104%,112%,106%,96.8%,92.2%,80.1%,96.1%,92.7%,106
N=C(N)/N=C(\CCc1nc2ccccc2[nH]1)c1nc2ccccc2[nH]1,91.6%,93.4%,118%,97%,114%,96%,102%,107%,103%,111%,98.4%,96.9%,100%,116%,112%,120%,97.1%,109%,96.4%,106
COc1ccc(C2CC(c3ccc(OC)c(OC)c3)=NN2C(=O)c2cc(OC)c(OC)c(OC)c2)c(OC)c1 (configuration not stated),92.6%,76.4%,94.8%,76.1%,78.5%,33.9%,82.8%,66.8%,63.9%,101%,51.3%,86.7%,90.3%,48.6%,82%,31%,64.4%,61.7%,63.9%,67.4
O=C(Nc1ccc(Cl)cc1Cl)Nc1ccc(-c2cccnc2)cc1N1CCC(CO)CC1,29%,55.4%,61.5%,42%,35.1%,53.4%,27.2%,52.3%,16.1%,54.2%,17.7%,41.3%,13.6%,49.5%,48.4%,81.6%,30.9%,47.8%,36%,26.8
CC12CCC3C(CCC4CC(=O)/C(=C\O)CC43C)C1CCC(=O)O2 (configuration not stated),98.8%,113%,108%,90.9%,115%,108%,106%,92.5%,150%,115%,104%,124%,111%,141%,108%,109%,111%,115%,95.2%,121
CC[C@H](C)C(=O)O[C@H]1C[C@@H](C)C=C2C=C[C@H](C)[C@H](CC[C@@H]3C[C@@H](O)CC(=O)O3)[C@H]21,67.8%,95.5%,54.2%,104%,102%,27.3%,102%,90.5%,99.7%,106%,104%,89.7%,-35.3% (active),97.7%,42.7%,28.8%,95.9%,83.5%,59.2%,55.1
O=C1/C(=C/c2ccc3cccc(Cl)c3n2)SC(=S)N1CCc1ccc(O)cc1,94.1%,86.1%,91.6%,86.7%,99.1%,54.9%,93.6%,94.2%,107%,101%,86.2%,74.7%,79.9%,103%,84.9%,91.9%,86.9%,100%,90.8%,86.1
CCCCN(CCCC)CCCOC(=O)c1ccc(N)cc1,96.1%,76.8%,98.2%,88.7%,78.4%,67%,70.9%,95.4%,57.3%,88.2%,96.5%,93%,86.8%,92.1%,96.3%,84.5%,94.4%,88%,93.7%,101
C[n+]1c2ccccc2c(NC2CCNCC2)c2[nH]c3ccccc3c21,3.72% (active),6.63% (active),-38.2% (active),26.5%,-0.0252% (active),-73.2% (active),1.98% (active),58%,-1.65% (active),-1.88% (active),12.7%,-15.7% (active),17.1%,-13.7% (active),-31% (active),13.6%,16.7%,57.2%,60.1%,87.5
CN(CCOc1ccc(CC2SC(=O)NC2=O)cc1)c1ccccn1 (configuration not stated),99.7%,98.9%,95.3%,94.3%,102%,95.9%,99.2%,108%,82.7%,107%,118%,88.3%,86.5%,110%,105%,98.9%,104%,98.4%,99.7%,96.2
O=C1N(C2CCCCC2)C(=O)N1C1CCCCC1,45.1%,46%,35.2%,57.5%,39%,17.3%,34.5%,53.5%,62%,38.7%,55.3%,-16.9% (active),64.3%,43.2%,65.3%,-27.9% (active),26.5%,22.8%,30.4%,52.7
COc1cc(NC(=O)c2cc3ccccc3cc2O)c(OC)cc1Cl,-19.3% (active),13.5%,-3.14% (active),-29.6% (active),3.33% (active),-30.1% (active),5.74% (active),-5.13% (active),41.6%,25.6%,-2.3% (active),-23.7% (active),18.5%,20.9%,27.3%,8.57% (active),7.7% (active),-22.2% (active),4.56% (active),13.8
Oc1ccc(-c2nn(-c3ccccc3)cc2-c2nc3ccccc3s2)cc1,89.6%,85.9%,97.3%,104%,91.3%,101%,91.2%,105%,106%,106%,78.6%,98.8%,81.5%,104%,97.3%,106%,102%,107%,101%,81.6
O=[P@@]1(c2ccccc2)O[C@H](COCc2ccccc2)[C@@H](OCc2ccccc2)[C@H](OCc2ccccc2)[C@H]1NCc1ccccc1,20.5%,40.6%,47.9%,54.3%,4.06% (active),20.5%,13.3%,13.9%,-57.2% (active),45.7%,6.58% (active),-7.61% (active),13.6%,28.7%,32.2%,–,27.2%,22.5%,15.2%,15.9
S=c1[nH]nc2sc3ccccc3n12,88%,106%,125%,97.9%,111%,98.4%,108%,111%,104%,121%,107%,122%,96.7%,116%,110%,–,106%,111%,104%,100
O=C(CSc1nnc(Nc2ccccc2)s1)NCCc1ccc(F)cc1,131%,85.1%,115%,103%,105%,91.5%,124%,95.6%,115%,105%,107%,97.4%,91.5%,113%,109%,102%,96.4%,–,103%,120
